Test results taken from the OligoGym collection.

Biological target: PEAR1
Test: pooled miR-30 sensor sort-seq; sequence = guide strand
Conditions: shRNA
Further: reference of the scale not given here.

Sequence	sensor-assay potency score (higher = more potent)
TAGCTATAGCTGTAGCTTCGGT	-1.04
TTGCCTTTTTGCCAGTGCCGAT	-1.65
TTTCACATGAGCAGCGTGCAGA	-0.314
TATAGCTGTAGCTTCGGTCCAG	0.0436
ATTGCTGTAGCTATAGCTGTAG	-0.261
TCTGGCATGACATACTCGGAGC	-0.939
TTGGTGGTGGTAGTGAAGCTTT	-1.22
TCCATGTAGCTGCTCTCCCGGG	-1.66
TAGTAGTGACTGTAGCTCGGAG	-0.228
TAGCAGGTCCCGTTCGAGGGGT	-0.75
TTCATCTCCATGTAGCTGCTCT	0.0491
TTGCTGTAGCTATAGCTGTAGC	-1.31

Biological target: PEBP1
Test: as above
Conditions: shRNA

Sequence	sensor-assay potency score (higher = more potent)
TAATCGGAGAGGACTGTGCCAC	-0.276
TATTATACATGCAACACTGAAC	-0.804
TTTGATCAAAACATAAATCAGA	-0.67
TTCTTTTTTACATTCTGGGTTG	-0.707
ATACATGCAACACTGAACTGGG	0.364
TAACACGTGCCAGCCACCGGGG	-1.45
TGCTCTATCACTGTAGACCTGG	0.029
TATACATGCAACACTGAACTGG	0.186
TAAAATCACATTGTGTACCATT	-0.719
TAAACCAGCCAGACATAGCGGT	-0.718
TTTCTTTTTTACATTCTGGGTT	0.0306
TATCACTGTAGACCTGGTCTTT	-0.444
